# Laboratory results as given in the supplement of paper PMC10849652.
# Of roughly 7,900 targets only a part is listed; those with a hit were picked by preference. About 0.6% of all pairs of compound and target were hits. Values without a mark were called inactive.
# What was measured:
# Assay in all cases: log2 fold change, soluble protein after heating vs DMSO (PISA); higher = thermal stabilisation; K562 cells, 10 uM, 30 min; active = over 0.2 and 3.5 SD of the protein, either way, in both replicates (recomputed)
# erlotinib = compound: C#Cc1cccc(Nc2ncnc3cc(OCCOC)c(OCCOC)cc23)c1 [erlotinib]
# Method in brief: (§1)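 Quantification of soluble protein used TMTpro 16plex LC-MS/MS, with channel sums equalised. Samples were the supernatant after 21,000xg for 90 min of pooled aliquots from K562 cells (2×10^6 cells/mL) treated with 10 μM compound for 30 min, heated for 3 min over 48°C-58°C, and extracted in PBS with 0.5% NP-40 at 4°C. Values, from duplicates, describe thermal stability against control samples on a log2 fold-change scale.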
# [1] = compound: C/C(=N\NC(=O)C1=CC(=CC=C1)S(=O)(=O)N2CCOCC2)/C3=C(C=CC(=C3)Cl)O
# Method in brief: as §1
# [2] = compound: C1=CC(=C(C=C1Cl)C2=NC3=NC=CN=C3C(=N2)NC4=CC=NC=C4)F
# Method in brief: as §1
# [3] = compound: C1=CC(=CC=C1C2=NC3=C(N2)C=C(C=C3)C(=O)N)OC4=CC=C(C=C4)Cl
# Method in brief: as §1
# [4] = compound: C1=CC2=C(C=CC(=C2)/C=C\3/C(=O)NC(=NCC4=CC=CS4)S3)N=C1
# Method in brief: as §1
# [5] = compound: C1=CC2=NC=CN=C2C=C1/C=C/3\C(=O)NC(=O)S3
# Method in brief: as §1
# [6] = compound: C1=CC=C(C=C1)C2=NC(=C(N2)C3=CC=NC=C3)C4=CC(=C(C=C4)Cl)O
# Method in brief: as §1
# [7] = compound: C1=CC=C2C(=C1)C3=NNC4=CC=CC(=C43)C2=O
# Method in brief: as §1
# [8] = compound: C1CCN(C1)C(=O)NC2=CC=CC(=C2)NC3=NC=C(C(=N3)NCCC4=CN=CN4)Br
# Method in brief: as §1
# [9] = compound: C1CN(CCC1(CC2=CC=C(C=C2)Cl)N)C3=NC=NC4=C3C=CN4
# Method in brief: as §1
# IRAK-1-4 Inhibitor I = compound: C1COCCN1CCN2C3=CC=CC=C3N=C2NC(=O)C4=CC(=CC=C4)[N+](=O)[O-] [IRAK-1-4 Inhibitor I]
# Method in brief: as §1
# ibrutinib = compound: C=CC(=O)N1CCC[C@@H](n2nc(-c3ccc(Oc4ccccc4)cc3)c3c(N)ncnc32)C1 [ibrutinib]
# Method in brief: as §1
# [10] = compound: CC(=O)c1cnc2ccc(-c3cc(Cl)c(O)c(Cl)c3)nc2c1N[C@H]1CC[C@H](CN(C)C)CC1
# Method in brief: as §1
# ralimetinib = compound: CC(C)(C)Cn1c(N)nc2ccc(-c3[nH]c(C(C)(C)C)nc3-c3ccc(F)cc3)nc21 [ralimetinib]
# Method in brief: as §1
# [11] = compound: CC(C)(O)CC(=O)NCCn1ccc2ncnc(Nc3ccc(Oc4cccc(C(F)(F)F)c4)c(Cl)c3)c21
# Method in brief: as §1
# [12] = compound: CC(C)C1=C2N=C(C=C(N2N=C1)NCC3=CC=CC=C3)NCCCCCCN
# Method in brief: as §1
# [13] = compound: CC(C)C[C@@H](C=O)NC(=O)[C@H](CC(C)C)NC(=O)[C@H](CC(C)C)NC(=O)OCc1ccccc1
# Method in brief: as §1
# pinometostat = compound: CC(C)N(C[C@H]1O[C@@H](n2cnc3c(N)ncnc32)[C@H](O)[C@@H]1O)[C@H]1C[C@@H](CCc2nc3cc(C(C)(C)C)ccc3[nH]2)C1 [pinometostat]
# Method in brief: as §1
# [14] = compound: CC1=C(C(CC(=O)N1)C2=CC=C(C=C2)C(F)(F)F)C(=O)NC3=C(C=C4C(=C3)C=NN4)F
# Method in brief: as §1
# [15] = compound: CC1=C(C2=C(C=C1)C(=O)C3=CC=CC=C3N2CCCN)C
# Method in brief: as §1
# UniProt P12277, sequence (P12277 whole entry, looked up): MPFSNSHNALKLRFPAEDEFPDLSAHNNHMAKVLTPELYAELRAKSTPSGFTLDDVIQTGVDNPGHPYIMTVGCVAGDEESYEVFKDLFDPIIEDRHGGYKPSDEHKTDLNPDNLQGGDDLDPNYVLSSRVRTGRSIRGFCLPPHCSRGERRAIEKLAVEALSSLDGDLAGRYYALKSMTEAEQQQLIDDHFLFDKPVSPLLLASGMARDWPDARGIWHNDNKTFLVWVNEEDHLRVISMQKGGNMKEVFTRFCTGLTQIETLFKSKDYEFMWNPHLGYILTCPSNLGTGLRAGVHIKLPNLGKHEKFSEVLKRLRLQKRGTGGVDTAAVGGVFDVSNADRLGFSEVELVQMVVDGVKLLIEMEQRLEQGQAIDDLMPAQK
# UniProt Q01459, sequence (Q01459 whole entry, looked up): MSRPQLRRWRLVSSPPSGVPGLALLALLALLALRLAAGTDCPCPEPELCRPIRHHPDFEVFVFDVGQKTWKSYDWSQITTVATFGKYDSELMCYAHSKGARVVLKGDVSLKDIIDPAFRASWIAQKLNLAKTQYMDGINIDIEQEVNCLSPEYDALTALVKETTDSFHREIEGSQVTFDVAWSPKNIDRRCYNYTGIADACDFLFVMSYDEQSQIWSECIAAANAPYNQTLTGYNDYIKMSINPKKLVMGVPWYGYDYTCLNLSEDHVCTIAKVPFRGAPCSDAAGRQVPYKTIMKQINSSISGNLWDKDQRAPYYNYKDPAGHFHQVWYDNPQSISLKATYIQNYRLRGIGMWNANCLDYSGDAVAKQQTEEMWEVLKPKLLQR
# UniProt Q9UKF6, sequence (Q9UKF6 whole entry, looked up): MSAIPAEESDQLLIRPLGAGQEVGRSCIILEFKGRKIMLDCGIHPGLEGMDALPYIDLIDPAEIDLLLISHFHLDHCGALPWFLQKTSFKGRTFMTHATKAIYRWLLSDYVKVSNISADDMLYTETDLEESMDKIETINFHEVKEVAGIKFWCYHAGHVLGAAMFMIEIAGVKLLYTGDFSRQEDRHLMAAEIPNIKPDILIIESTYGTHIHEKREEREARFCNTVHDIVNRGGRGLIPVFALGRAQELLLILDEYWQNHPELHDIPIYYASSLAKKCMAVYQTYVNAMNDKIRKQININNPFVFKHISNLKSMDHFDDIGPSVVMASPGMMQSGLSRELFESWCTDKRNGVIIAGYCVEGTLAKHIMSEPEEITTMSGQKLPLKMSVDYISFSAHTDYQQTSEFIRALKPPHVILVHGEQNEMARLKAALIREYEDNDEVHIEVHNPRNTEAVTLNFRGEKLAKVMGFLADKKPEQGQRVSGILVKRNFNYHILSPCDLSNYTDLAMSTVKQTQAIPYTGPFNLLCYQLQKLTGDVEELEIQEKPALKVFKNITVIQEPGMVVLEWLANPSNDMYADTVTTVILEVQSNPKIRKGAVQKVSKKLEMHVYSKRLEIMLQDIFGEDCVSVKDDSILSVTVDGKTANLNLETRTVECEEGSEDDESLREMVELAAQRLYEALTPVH
# UniProt P35520, sequence (P35520 whole entry, looked up): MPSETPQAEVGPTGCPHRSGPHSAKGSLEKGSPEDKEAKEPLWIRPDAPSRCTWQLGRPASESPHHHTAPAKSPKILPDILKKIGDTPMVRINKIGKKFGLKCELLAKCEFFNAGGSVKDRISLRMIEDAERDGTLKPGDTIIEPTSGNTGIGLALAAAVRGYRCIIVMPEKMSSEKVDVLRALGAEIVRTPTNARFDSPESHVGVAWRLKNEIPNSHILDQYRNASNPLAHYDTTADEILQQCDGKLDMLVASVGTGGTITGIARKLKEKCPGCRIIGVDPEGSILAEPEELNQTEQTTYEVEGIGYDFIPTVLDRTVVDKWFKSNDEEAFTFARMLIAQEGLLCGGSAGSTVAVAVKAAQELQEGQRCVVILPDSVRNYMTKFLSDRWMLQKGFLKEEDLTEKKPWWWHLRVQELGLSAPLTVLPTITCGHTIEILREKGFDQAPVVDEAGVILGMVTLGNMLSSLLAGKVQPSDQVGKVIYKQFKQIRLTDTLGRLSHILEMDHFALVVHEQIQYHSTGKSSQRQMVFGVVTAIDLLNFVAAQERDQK
# UniProt P33240, sequence (P33240 whole entry, looked up): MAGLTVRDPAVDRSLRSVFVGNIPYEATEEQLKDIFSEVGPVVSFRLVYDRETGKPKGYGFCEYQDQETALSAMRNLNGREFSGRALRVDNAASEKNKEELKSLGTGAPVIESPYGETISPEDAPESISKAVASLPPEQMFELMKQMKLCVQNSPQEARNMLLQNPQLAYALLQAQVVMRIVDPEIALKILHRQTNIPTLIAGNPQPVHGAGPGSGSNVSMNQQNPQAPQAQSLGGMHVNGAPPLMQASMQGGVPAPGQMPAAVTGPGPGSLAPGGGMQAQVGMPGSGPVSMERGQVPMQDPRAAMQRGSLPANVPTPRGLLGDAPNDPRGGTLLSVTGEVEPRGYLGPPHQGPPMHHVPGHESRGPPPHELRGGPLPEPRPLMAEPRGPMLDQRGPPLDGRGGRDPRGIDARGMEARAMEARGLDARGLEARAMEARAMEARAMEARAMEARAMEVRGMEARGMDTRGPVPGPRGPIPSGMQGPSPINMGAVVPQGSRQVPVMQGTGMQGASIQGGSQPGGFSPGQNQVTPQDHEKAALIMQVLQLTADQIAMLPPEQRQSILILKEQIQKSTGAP
# UniProt Q5RI15, sequence (Q5RI15 whole entry, looked up): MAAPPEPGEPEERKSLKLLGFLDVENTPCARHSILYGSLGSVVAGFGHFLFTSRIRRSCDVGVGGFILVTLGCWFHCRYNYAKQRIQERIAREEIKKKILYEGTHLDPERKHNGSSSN
# UniProt Q96LT7, sequence (Q96LT7 whole entry, looked up): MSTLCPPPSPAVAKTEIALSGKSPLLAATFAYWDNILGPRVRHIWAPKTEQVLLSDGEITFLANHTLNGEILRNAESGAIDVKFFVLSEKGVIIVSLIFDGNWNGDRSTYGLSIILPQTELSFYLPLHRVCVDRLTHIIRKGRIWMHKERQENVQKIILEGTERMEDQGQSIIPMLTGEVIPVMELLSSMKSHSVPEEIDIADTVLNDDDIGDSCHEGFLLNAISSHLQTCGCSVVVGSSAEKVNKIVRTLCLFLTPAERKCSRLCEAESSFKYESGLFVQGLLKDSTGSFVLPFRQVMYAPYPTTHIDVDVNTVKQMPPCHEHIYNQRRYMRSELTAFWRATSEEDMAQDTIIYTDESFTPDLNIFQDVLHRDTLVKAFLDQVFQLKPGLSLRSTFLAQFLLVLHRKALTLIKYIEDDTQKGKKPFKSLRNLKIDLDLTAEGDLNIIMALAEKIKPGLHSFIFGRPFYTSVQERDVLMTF
# UniProt Q9Y5S2, sequence (Q9Y5S2 whole entry, looked up): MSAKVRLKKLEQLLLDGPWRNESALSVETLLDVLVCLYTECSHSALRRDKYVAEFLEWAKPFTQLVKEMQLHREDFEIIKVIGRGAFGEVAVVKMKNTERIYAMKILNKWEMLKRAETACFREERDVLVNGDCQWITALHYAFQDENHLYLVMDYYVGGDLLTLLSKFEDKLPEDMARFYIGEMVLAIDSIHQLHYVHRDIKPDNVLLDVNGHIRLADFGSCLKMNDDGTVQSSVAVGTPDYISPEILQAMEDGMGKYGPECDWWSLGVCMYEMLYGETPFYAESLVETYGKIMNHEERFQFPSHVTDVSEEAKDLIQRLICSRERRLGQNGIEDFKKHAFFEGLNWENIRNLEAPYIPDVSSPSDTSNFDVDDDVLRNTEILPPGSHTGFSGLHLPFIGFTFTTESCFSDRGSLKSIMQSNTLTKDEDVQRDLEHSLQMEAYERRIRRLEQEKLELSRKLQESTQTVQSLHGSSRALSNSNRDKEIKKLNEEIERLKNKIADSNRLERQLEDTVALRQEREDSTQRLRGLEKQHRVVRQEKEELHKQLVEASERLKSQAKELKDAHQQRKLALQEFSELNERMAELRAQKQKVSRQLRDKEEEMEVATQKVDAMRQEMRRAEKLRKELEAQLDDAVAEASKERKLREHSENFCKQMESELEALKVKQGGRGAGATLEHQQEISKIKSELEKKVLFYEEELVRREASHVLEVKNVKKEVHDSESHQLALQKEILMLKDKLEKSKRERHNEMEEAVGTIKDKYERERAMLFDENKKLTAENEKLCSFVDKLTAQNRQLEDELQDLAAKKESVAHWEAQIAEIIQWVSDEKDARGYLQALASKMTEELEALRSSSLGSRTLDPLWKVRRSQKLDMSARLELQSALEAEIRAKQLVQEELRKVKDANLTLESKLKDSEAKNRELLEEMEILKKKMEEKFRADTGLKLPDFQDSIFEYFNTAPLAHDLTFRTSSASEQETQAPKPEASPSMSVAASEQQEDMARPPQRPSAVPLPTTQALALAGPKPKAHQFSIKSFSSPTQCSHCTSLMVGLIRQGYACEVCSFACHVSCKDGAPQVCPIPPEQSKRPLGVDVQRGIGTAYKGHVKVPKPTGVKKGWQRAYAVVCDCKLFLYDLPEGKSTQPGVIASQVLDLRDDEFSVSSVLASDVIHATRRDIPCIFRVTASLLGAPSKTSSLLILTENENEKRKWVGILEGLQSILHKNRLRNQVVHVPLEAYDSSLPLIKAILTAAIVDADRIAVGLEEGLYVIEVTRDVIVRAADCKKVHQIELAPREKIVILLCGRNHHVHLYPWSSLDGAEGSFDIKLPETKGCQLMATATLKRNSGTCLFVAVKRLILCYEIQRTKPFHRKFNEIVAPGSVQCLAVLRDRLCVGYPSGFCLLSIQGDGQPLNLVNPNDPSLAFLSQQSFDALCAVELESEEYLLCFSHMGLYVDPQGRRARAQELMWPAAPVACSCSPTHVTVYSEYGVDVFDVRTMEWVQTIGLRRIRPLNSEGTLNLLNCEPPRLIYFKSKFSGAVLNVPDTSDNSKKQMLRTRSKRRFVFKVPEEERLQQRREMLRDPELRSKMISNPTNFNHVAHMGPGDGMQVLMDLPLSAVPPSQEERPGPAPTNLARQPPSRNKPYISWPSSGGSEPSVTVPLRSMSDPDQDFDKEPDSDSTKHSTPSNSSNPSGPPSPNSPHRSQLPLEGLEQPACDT
Target,log2 fold change (erlotinib),log2 fold change [1],log2 fold change [2],log2 fold change [3],log2 fold change [4],log2 fold change [5],log2 fold change [6],log2 fold change [7],log2 fold change [8],log2 fold change [9],log2 fold change (IRAK-1-4 Inhibitor I),log2 fold change (ibrutinib),log2 fold change [10],log2 fold change (ralimetinib),log2 fold change [11],log2 fold change [12],log2 fold change [13],log2 fold change (pinometostat),log2 fold change [14],log2 fold change [15]
COX20 isoform 2 (UniProt Q5RI15),0.037,0.013,0.072,0.008,0.057,0.016,-0.092,-0.061,0,0.03,-0.019,0.043,-0.022,-0.055,0.016,0.006,0,-0.018,-0.018,0.019
CDC42BPB (UniProt Q9Y5S2),-0.005,0.221,-0.071,0.069,-0.047,0.027,-0.024,0.04,0.017,-0.221,-0.022,-0.167,-0.637 (active),0.124,0.023,-0.063,-0.009,0.267,-0.038,0.023
CNN2 (UniProt Q99439),0.047,0.124,0.109,-0.039,0.013,0.032,-0.012,-0.011,-0.017,-0.042,-0.037,-0.07,0.011,0.007,-0.091,-0.052,0.038,0.018,0.05,0.007
CPSF3 (UniProt Q9UKF6),0.006,0.104,0.028,0,-0.003,0.048,0,-0.022,-0.005,-0.011,-0.044,-0.04,0.026,-0.006,0.028,-0.052,0.035,0.036,-0.025,-0.013
C9orf72 (UniProt Q96LT7),0.095,0.021,0.02,-0.012,-0.068,-0.068,-0.086,-0.057,-0.205,0.211,0.016,0.022,-0.001,0.035,-0.051,0.029,-0.019,0.135,-0.095,0.048
CSNK1A1 (UniProt P48729),0.073,0.002,-0.028,-0.002,-0.008,0.018,-0.029,-0.088,0.001,-0.064,-0.016,0.015,-0.053,0.026,-0.041,-0.25 (active),0.145,0.112,0.038,0.028
COPS4 (UniProt Q9BT78),-0.002,0.061,0.13,-0.004,0.036,-0.006,0.054,0.024,-0.009,-0.002,0.015,0.043,0.01,-0.004,-0.014,0.009,-0.008,-0.048,-0.019,0.028
CSTF2 (UniProt P33240),0.032,-0.002,-0.011,0.017,0.017,0.051,-0.076,0.023,0.033,-0.061,0.011,0.008,0.057,-0.006,0.025,0.093,-0.006,-0.008,0,0.169
CA8 (UniProt P35219),-0.045,0.051,0.092,-0.017,0.054,0.019,0.118,-0.02,-0.054,0.011,0.027,0.004,-0.091,0.033,-0.036,-0.056,0.011,-0.008,-0.021,-0.046
CBS (UniProt P35520),0.014,-0.031,0.039,-0.014,-0.026,0.013,-0.03,0.052,0.025,0.042,0.044,-0.007,0.008,-0.01,0.027,0.036,-0.013,-0.048,0.034,0.001
CERT isoform 3 (UniProt Q9Y5P4),0.05,0.083,0.018,-0.009,0.039,0.005,0.044,0,-0.054,-0.007,-0.052,0.017,-0.382 (active),0.038,0.166,0.103,0.005,0.026,-0.048,-0.033
CCZ1 (UniProt P86791),0.027,0.046,-0.003,0.064,0.034,-0.017,0.031,0.011,0.016,0.011,0.063,-0.001,-0.039,-0.051,-0.05,-0.287 (active),0.025,0.012,-0.007,0.006
CD55 isoform 7 (UniProt P08174),-0.065,-0.002,-0.031,0.036,-0.121,-0.015,0.011,-0.062,-0.079,0.008,-0.043,0.071,-0.008,0.016,0.037,0.155,-0.012,0.019,0.02,-0.054
CTBS (UniProt Q01459),0.037,-0.008,-0.1,-0.023,0.039,0.013,-0.089,-0.002,-0.083,0.048,0.073,0.067,-0.082,-0.035,0.018,-0.151,-0.028,-0.009,0.1,-0.061
CKB (UniProt P12277),0.011,0.045,0.052,0.035,0.018,-0.038,0.01,0.065,0.022,0.027,0.014,-0.024,-0.009,-0.01,-0.077,-0.045,0.021,-0.02,-0.014,0.059
